# Results filed as inconclusive are left out. Some structures have more than one record in an assay (separate samples or runs), and their calls can disagree. Active and inactive are the calls of the source. The calls were made as follows: active = hit-call score of the fitted dose curve at least 0.9, where 1 is the maximum; inconclusive = response in the unintended direction; inactive = score below 0.9.
# Assays:
# [1] = target: human Constitutive Androstane Receptor (CAR), NR1I3 (gene 9970) (UniProt Q14994); assay: NVS_NR_hCAR_Antagonist: NovaScreen (NVS) Nuclear Receptor Binding Assay for human Constitutive Androstane Receptor Antagonism (CAR) (AID 2283344)
# human Constitutive Androstane Receptor (CAR), NR1I3 (gene 9970), sequence (Q14994 whole entry, looked up): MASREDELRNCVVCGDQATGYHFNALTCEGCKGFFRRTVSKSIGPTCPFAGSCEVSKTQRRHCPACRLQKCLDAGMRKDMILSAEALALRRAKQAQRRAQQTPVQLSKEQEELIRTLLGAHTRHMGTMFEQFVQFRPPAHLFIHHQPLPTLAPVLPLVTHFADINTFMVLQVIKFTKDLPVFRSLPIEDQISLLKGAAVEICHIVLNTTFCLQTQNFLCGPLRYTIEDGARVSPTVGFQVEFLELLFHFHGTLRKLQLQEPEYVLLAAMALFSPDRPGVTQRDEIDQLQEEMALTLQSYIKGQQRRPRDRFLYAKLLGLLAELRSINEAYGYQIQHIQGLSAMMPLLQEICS
# Protocol: NVS_NR_hCAR_Antagonist is a biochemical, single-readout assay that uses extracted gene-proteins in a cell-free assay. Measurements were taken 1 hour after chemical dosing in a 384-well plate.NVS_NR_hCAR_Antagonist is one of one assay component(s) measured or calculated from the NVS_NR_hCAR_Antagonist assay. It is designed to make measurements of fluorescent resonance energy transfer, a form of binding reporter, as detected with fluorescent resonance energy transfer signals by Time-Resolved Fluorescence Resonance Energy Transfer (TR-FRET) technology.Data from the assay component NVS_NR_hCAR_Antagonist was analyzed into 1 assay endpoint. This assay endpoint, NVS_NR_hCAR_Antagonist, was analyzed in the positive analysis fitting direction relative to DMSO as the negative control and baseline of activity. Using a type of binding reporter, loss-of-signal activity can be used to understand changes in the binding as they relate to the gene NR1I3. Furthermore, this assay endpoint can be referred to as a primary readout, because the performed assay has only produced 1 assay endpoint. To generalize the intended target to other relatable targets, this assay endpoint is annotated to the nuclear receptor intended target family, where the subfamily is non-steroidal.
# Binding assays used specific radioligands (tritiated, iodinated) with non-radioactive competitive displacement ligands in agonist or antagonist protocols (as indicated) and various reference compounds and inhibitors to titrate specific binding to receptors and transporters. Most enzyme assays (CYPs, kinases, phosphatases, proteases, HDACs) used recombinant protein and specific substrates (fluorescence mostly, some colorimetric and radioactive) and inhibitors, followed by a biochemical separation of substrate and product. All assays for the biochemical HTS were initially run in duplicate at a single concentration (10 uM for CYP450 assays and 25 uM for all others). […] Each assay was run with positive and negative controls, and concurrent controls on every plate. The follow-up (secondary) screen tested active chemical-pairs in concentration series, as well as a few additional assays not tested in the primary screen, some selected negative inactives, and several cases re-run in the concentration series for confirmatory purposes.
# [2] = target: Estrogen receptor (Homo sapiens) (UniProt P03372); assay: OT_ER_ERaERa_1440: Odyssey Thera (OT) 24-hour HEK293T Protein-Complementation Assay for Estrogen Receptor-alpha/-alpha Homodimer (AID 2283349);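 also: hits raise fluorescence above DMSO for agonists and antagonists alike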
# Estrogen receptor (Homo sapiens), sequence (P03372 whole entry, looked up, the tested form may be a part): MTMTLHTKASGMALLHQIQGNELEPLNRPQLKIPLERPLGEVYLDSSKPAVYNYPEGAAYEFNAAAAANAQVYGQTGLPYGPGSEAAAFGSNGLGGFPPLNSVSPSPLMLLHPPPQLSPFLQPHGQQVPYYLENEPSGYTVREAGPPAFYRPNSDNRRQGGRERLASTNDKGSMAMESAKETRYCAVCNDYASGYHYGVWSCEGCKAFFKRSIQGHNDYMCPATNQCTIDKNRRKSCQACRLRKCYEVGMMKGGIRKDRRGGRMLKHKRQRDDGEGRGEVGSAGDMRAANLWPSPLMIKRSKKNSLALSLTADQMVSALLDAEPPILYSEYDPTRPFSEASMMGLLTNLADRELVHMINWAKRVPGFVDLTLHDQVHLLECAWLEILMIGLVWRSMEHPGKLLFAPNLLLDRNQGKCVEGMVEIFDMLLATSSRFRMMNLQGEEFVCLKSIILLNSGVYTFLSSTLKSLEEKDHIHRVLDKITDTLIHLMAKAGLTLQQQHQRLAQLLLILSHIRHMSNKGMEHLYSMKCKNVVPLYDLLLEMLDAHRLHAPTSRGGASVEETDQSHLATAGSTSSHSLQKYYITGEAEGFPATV
# Procedure, shortened: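 HEK293T, stable ERα LBD (aa 310-547) homodimer PCA; 24 h compound exposure; mean fluorescence intensity (nuclear for agonists, nuclear plus cytoplasmic for antagonists) vs vehicle; positive fitting direction, DMSO baseline.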
# [3] = target: bovine Gamma-Aminobutyric Acid Type A Receptor Agonist (GABAR Agonist), GABRA1 (gene 780973) (UniProt P08219); assay: NVS_LGIC_bGABAR_Agonist: NovaScreen (NVS) Ligand-Gated Ion Channel Assay for bovine Gamma-Aminobutyric Acid Type A Receptor Agonist (GABAR Agonist) (AID 2283338)
# bovine Gamma-Aminobutyric Acid Type A Receptor Agonist (GABAR Agonist), GABRA1 (gene 780973), sequence (P08219 whole entry, looked up): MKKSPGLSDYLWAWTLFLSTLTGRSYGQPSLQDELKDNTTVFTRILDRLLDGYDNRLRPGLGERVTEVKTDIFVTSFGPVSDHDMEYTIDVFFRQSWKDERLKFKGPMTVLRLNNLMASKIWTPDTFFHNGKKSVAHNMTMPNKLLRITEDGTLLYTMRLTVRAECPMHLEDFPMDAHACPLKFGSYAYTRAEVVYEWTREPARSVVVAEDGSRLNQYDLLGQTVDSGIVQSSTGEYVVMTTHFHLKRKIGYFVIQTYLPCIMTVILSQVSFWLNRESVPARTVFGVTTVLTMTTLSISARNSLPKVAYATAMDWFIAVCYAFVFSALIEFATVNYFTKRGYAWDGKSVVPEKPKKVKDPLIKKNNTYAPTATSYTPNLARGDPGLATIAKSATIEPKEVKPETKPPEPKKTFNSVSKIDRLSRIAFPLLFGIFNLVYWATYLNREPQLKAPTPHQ
# Procedure, shortened: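 Radioligand binding to bovine cerebellar membranes in agonist format, read by filter-based scintillation counting after 1 h. Primary screen in duplicate at 25 uM, with actives followed in concentration series. Gain of signal versus DMSO.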
# [4] = target: bovine Estrogen Receptor (ER), ESR1 (gene 407238) (UniProt P49884); assay: NVS_NR_bER: NovaScreen (NVS) Nuclear Receptor Binding Assay for bovine Estrogen Receptor (ER) (AID 2283345);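 also: actives lower the bound radioligand count which means they displace the ER ligand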
# bovine Estrogen Receptor (ER), ESR1 (gene 407238), sequence (P49884 whole entry, looked up): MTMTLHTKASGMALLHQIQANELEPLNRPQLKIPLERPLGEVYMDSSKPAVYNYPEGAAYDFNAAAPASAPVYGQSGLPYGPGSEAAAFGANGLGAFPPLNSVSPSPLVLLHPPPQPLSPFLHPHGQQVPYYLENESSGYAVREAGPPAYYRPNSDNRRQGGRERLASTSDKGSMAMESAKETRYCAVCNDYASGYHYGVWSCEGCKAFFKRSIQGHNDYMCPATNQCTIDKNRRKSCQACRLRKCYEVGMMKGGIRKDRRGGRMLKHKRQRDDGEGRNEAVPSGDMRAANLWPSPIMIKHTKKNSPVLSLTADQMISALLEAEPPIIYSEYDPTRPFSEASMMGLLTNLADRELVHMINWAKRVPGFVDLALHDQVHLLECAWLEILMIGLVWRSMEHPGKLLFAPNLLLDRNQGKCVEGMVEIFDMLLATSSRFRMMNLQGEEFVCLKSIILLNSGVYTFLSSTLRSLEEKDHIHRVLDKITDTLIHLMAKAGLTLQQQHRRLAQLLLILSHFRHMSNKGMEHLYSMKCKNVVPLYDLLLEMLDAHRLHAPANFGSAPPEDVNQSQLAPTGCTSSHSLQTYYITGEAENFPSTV
# Procedure, shortened: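 Cell-free radioligand binding with receptor from bovine uterine membranes, read by scintillation counting 18 h after dosing. Loss of specific binding was scored against DMSO; primary screen at 25 uM in duplicate, actives then run as concentration series.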
# [5] = tested on: guinea pig Histamine Receptor (H2), gene 100729734; assay: NVS_GPCR_gH2: NovaScreen (NVS) G Protein-Coupled Receptor Assay for guinea pig Histamine Receptor (H2) (AID 2283342)
# Procedure, shortened: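 Guinea pig striatal membrane preparation with specific radioligand; bound counts measured by filtration and scintillation 1 h post-dosing, DMSO as baseline. Chemicals passing a 25 uM duplicate screen were titrated to a 50 uM maximum.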
# [6] = target: Estrogen receptor (Homo sapiens) (UniProt P03372); assay: NVS_NR_hER: NovaScreen (NVS) Nuclear Receptor Binding Assay for human Estrogen Receptor (ER) (AID 2283348)
# Procedure, shortened: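 Cell-free MCF7-derived ER preparation, specific radioligand displaced by test compound, read by scintillation counting 18 h post-dosing. Duplicate single-point 25 uM screen, then concentration-response confirmation; DMSO baseline.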
# [7] = target: rat Glycine Receptor, Strychnine-sensitive (GlyRStrySens), Glra1 (gene 25674) (UniProt P07727); assay: NVS_LGIC_rGlyRStrySens: NovaScreen (NVS) Ligand-Gated Ion Channel Assay for rat Glycine Receptor, Strychnine-sensitive (GlyRStrySens) (AID 2283341)
# rat Glycine Receptor, Strychnine-sensitive (GlyRStrySens), Glra1 (gene 25674), sequence (P07727 whole entry, looked up): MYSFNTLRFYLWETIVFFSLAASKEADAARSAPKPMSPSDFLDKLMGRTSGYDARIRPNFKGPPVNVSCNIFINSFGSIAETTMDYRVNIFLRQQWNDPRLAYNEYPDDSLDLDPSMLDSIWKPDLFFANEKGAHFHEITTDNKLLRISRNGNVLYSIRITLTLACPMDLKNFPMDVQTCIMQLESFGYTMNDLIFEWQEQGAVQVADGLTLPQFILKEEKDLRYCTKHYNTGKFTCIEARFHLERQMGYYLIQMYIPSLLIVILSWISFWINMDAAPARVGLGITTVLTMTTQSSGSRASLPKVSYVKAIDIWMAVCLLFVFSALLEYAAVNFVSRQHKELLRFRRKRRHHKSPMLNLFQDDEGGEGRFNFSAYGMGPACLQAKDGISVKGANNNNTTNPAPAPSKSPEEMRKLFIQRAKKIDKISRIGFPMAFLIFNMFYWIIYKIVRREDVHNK
# Procedure, shortened: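 Radioligand displacement on rat spinal cord membranes, 1 hr, filter scintillation read-out. Single-concentration duplicate screen at 25 uM; chemicals meeting threshold (e.g., 30% inhibition) rerun in concentration-response up to 50 uM. Loss of binding fitted versus DMSO.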
# [8] = target: chimpanzee Androgen Receptor (AR), AR (gene 747460) (UniProt O97775); assay: NVS_NR_cAR: NovaScreen (NVS) Nuclear Receptor Binding Assay for chimpanzee Androgen Receptor (AR) (AID 2283346);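 also: radioligand displacement from AR measured by scintillation counting in a cell-free assay; a loss of bound radioligand signal versus DMSO counts as binding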
# chimpanzee Androgen Receptor (AR), AR (gene 747460), sequence (O97775 whole entry, looked up): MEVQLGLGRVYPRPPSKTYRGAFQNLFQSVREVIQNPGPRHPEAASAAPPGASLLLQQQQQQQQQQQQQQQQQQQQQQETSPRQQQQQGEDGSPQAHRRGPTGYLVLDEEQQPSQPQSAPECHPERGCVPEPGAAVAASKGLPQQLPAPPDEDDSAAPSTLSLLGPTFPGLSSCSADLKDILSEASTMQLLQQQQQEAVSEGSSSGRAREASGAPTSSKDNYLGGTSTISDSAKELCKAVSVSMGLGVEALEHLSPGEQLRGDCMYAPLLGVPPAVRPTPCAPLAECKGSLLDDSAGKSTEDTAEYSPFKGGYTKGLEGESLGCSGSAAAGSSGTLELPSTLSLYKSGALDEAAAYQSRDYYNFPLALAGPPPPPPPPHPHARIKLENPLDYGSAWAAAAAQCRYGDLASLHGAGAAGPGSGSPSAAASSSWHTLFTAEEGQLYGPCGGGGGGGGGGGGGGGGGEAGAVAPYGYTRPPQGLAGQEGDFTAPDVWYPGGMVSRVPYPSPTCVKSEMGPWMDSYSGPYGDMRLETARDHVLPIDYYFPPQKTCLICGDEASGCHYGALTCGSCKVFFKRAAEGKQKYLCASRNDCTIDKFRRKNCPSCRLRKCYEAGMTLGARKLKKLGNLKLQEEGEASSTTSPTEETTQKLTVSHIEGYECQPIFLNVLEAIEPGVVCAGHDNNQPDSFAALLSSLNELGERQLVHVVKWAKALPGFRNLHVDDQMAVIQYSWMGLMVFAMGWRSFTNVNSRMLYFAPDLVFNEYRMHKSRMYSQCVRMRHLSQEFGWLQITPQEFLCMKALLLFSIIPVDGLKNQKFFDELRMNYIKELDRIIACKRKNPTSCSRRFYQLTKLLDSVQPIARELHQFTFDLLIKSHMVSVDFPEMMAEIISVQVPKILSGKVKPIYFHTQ
# Procedure, shortened: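 Cell-free competition binding with insect-cell (Sf9/Sf21) extracted chimpanzee AR; scintillation signal from lysate at 72 h. Screened in duplicate at 25 uM, then concentration-response for actives; fitting relative to DMSO.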
# NCBI gene 100848466 = assay: NVS_NR_bPR: NovaScreen (NVS) Nuclear Receptor Binding Assay for bovine Progextron Receptor (PR) (AID 2283343);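 as to AC50: actives lower bound radioligand signal below DMSO meaning displacement of the label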
# Procedure, shortened: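 Competitive radioligand binding with membranes from bovine uterus, scintillation read-out at 18 h post-dose. Compounds first tested in duplicate at 25 uM, then actives in concentration series; loss-of-signal relative to DMSO.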
# [9] = target: rat Glutamate, MK-801 Agonist Site (GluNMDA_MK801), Grin1 (gene 24408) (UniProt P35439); assay: NVS_LGIC_rGluNMDA_MK801_Agonist: NovaScreen (NVS) Ligand-Gated Ion Channel Assay for rat Glutamate, MK-801 Agonist Site (GluNMDA_MK801) (AID 2283340)
# Procedure, shortened: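 Rat forebrain membrane preparation; MK-801-site radioligand binding read by filtration and scintillation after 1.5 h. Single-point 25 uM duplicate screen, followed by singleton concentration series to 50 uM max; DMSO baseline.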
compound,measurement,setting,value
O=C(O)c1ccc2c(c1)nc(C(=O)NC1CCN(C3CC3)CC1)n2Cc1cc(-c2ccc(Cl)s2)on1,outcome,[1],inactive
same,outcome,[2],inactive
NC(=O)N1c2ccccc2C=Cc2ccccc21,outcome,[3],inactive
same,outcome,[4],inactive
same,outcome,[2],inactive
Cc1ncc([C@@H](CCCCCCc2ccc3c(n2)NCCC3)CC(=O)O)cn1,AC50,[5],25 µM (active)
same,outcome,[2],inactive
CCN(CC)C(=S)SSC(=S)N(CC)CC,outcome,[6],inactive
same,outcome,[2],inactive
CCCCCCCCCCCCCCCCOS(=O)(=O)O,outcome,[1],inactive
same,outcome,[2],inactive
OC[C@H]1O[C@@H]2O[C@H]3[C@H](O)[C@@H](O)[C@@H](O[C@H]4[C@H](O)[C@@H](O)[C@@H](O[C@H]5[C@H](O)[C@@H](O)[C@@H](O[C@H]6[C@H](O)[C@@H](O)[C@@H](O[C@H]7[C@H](O)[C@@H](O)[C@@H](O[C@H]1[C@H](O)[C@H]2O)O[C@@H]7CO)O[C@@H]6CO)O[C@@H]5CO)O[C@@H]4CO)O[C@@H]3CO,AC50,[4],1.18 µM (active)
same,AC50,[6],0.472 µM (active)
same,outcome,[2],inactive
Nc1ccn([C@@H]2O[C@H](CO)[C@@H](O)[C@@H]2O)c(=O)n1,AC50,[6],22.5 µM (active)
same,outcome,[2],inactive
CCCCCCCC1CCC(=O)O1 (stereo not given),outcome,[7],inactive
same,outcome,[2],inactive
C[C@]12C=CC(=O)C=C1CC[C@H]1[C@@H]3C[C@@H](O)[C@](O)(C(=O)CO)[C@@]3(C)C[C@H](O)[C@@]12F,outcome,[4],inactive
same,AC50,[8],32.6 µM (active)
same,AC50,[6],38.3 µM (active)
same,outcome,[2],inactive
CCCC(CCC)C(=O)O,outcome,[6],inactive
same,outcome,[2],inactive
COc1cc(C(C)C)c2c(c1)S(=O)(=O)N(COc1cc(=O)n3cccc(OCCN4CCCCC4)c3n1)C2=O,AC50,[5],3.13 µM (active)
same,outcome,[6],inactive
same,outcome,[2],inactive
O=C(O)c1cccc(C[C@@H]2COc3ccc(OCc4nc5cc(F)ccc5s4)cc3[C@@H]2O)c1,outcome,[4],inactive
same,AC50,[8],20.8 µM (active)
same,outcome,[2],inactive
O=C1CN(N=Cc2ccc([N+](=O)[O-])o2)C(=O)N1,outcome,[3],inactive
same,outcome,[2],inactive
CCCCCCOC(=O)CC(CC(=O)OCCCCCC)(OC(=O)CCC)C(=O)OCCCCCC,outcome,[3],inactive
same,outcome,[2],inactive
CCCCCCCCCC,outcome,[4],inactive
same,outcome,[2],inactive
C=CCc1cc(S(=O)(=O)c2ccc(O)c(CC=C)c2)ccc1O,outcome,NCBI gene 100848466,inactive
same,AC50,[4],19.1 µM (active)
same,AC50,[8],33.1 µM (active)
same,AC50,[6],12.5 µM (active)
same,outcome,[6],inactive
same,outcome,[2],inactive
CCn1nc(C)c2c1C(=O)NCC(c1ccc(O)cc1)=N2,outcome,[5],inactive
same,outcome,[2],inactive
CCc1cccc(CC)c1N,AC50,[6],10 µM (active)
same,outcome,[2],inactive
CC(C)C(=O)Nc1ccc([N+](=O)[O-])c(C(F)(F)F)c1,outcome,NCBI gene 100848466,inactive
same,outcome,[6],inactive
same,outcome,[2],inactive
CCCCC(CC)C(=O)OCCOCCOCCOC(=O)C(CC)CCCC (stereo not given),outcome,[1],inactive
same,outcome,[4],inactive
same,outcome,[6],inactive
same,outcome,[2],inactive
NNC(=O)c1ccncc1,outcome,[6],inactive
same,outcome,[2],inactive
Cc1cccc(O)c1C,outcome,[4],inactive
same,outcome,[6],inactive
same,outcome,[2],inactive
Cn1cc[nH]c1=S,outcome,NCBI gene 100848466,inactive
same,outcome,[2],inactive
CC(=O)c1ccccc1,outcome,[3],inactive
same,outcome,[2],inactive
Cc1nccn1-c1ccc(Sc2cccc(C3(C(N)=O)CCOCC3)c2)cc1,outcome,[5],inactive
same,AC50,NCBI gene 100848466,7.1 µM (active)
same,outcome,[2],inactive
c1ccc(C(O[C@@H]2CCCN(CCc3ccc4c(c3)OCO4)C2)c2ccccc2)cc1,outcome,[9],inactive
same,AC50,[5],0.337 µM (active)
same,outcome,[4],inactive
same,outcome,[8],inactive
same,outcome,[6],inactive
same,AC50,[2],68.3 µM (active)
COc1cc2c(c(OC)c1OC)-c1ccc(OC)c(=O)cc1[C@@H](NC(C)=O)CC2,outcome,[2],inactive
COS(C)(=O)=O,outcome,[4],inactive
same,outcome,[6],inactive
same,outcome,[2],inactive
OC(Cn1cncn1)(Cn1cncn1)c1ccc(F)cc1F,outcome,[3],inactive
same,outcome,[2],inactive
c1ccc2c(c1)-c1cccc3c1c-2cc1ccccc13,outcome,[8],inactive
same,outcome,[2],inactive
Cc1nc(-c2ccccn2)ncc1C(=O)Nn1cc(C)c2cc(F)ccc21,outcome,[1],inactive
same,outcome,[2],inactive
CCc1ccc(O)c(C(C)(C)C)c1,outcome,[3],inactive
same,outcome,[6],inactive
same,outcome,[2],inactive
OCCOCCOCCO,outcome,[2],inactive
O=c1[nH]cnc2c1ncn2[C@H]1CC[C@@H](CO)O1,outcome,[1],inactive
same,outcome,[2],inactive
OCC(CO)(CO)CO,outcome,[4],inactive
same,AC50,[6],3.49 µM (active)
same,outcome,[2],inactive
